In PubChem BioAssay AID449764 (Southern Research Specialized Biocontainment Screening …, 2010) one finds outcome data, which are given here for 70 compounds.

Structures are written as SMILES. About 1,700 (74%) of roughly 2,300 compounds were called active. No rule for the calls is given here. The set was probably picked from earlier hits. The list shows a part of the results. Entries with a potency or affinity are not part of this list.

A short description of this assay: Mycobacterium tuberculosis H37Rv growth inhibition, no glycerol, confirmatory dose response (AID 449764).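 Also: growth read after 7 days of incubation.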 As to conditions: series mostly up to 100 µM.
As for `CCOc1ccc(OCc2ccc(C(=O)N/N=C(\C)c3ccccn3)cc2)cc1`, the compound was classed as inactive. The result for `C/C(=N\NC(=O)CC(C)C)c1c(C(F)(F)F)[nH]n(-c2nc3ccccc3s2)c1=O` reads “inactive”; that for `Oc1cccc(-c2nc3ccccc3s2)c1`, “inactive”; that for `Cc1ccc(NC(=O)CNCc2cccs2)cc1Br`, “inactive”. The result for `COC(=O)c1ccc(N/C(C)=C/C(=O)c2ccc(C)o2)cc1` reads “inactive”; that for `O=C(c1cccc([N+](=O)[O-])c1)N1CCN(c2ccc(N3CCOCC3)nn2)CC1`, “inactive”; that for `S=c1[nH]c2ccc3ccccc3c2[nH]1`, “inactive”.

Regarding `Oc1ccccc1C=NC1=NN(c2cccc(C(F)(F)F)c2)CC1`, the call was inactive. To `CCCCCCc1ccc(N2C[C@H](C)[C@@H](CC(=O)NCc3ccccc3)C2=O)cc1` belongs “inactive”; to `O=Cc1ccc(-c2ccc(Cl)cc2Cl)[nH]1`, “inactive”. To `O=C(Nc1ccc(-c2noc(CCc3ccccc3)n2)cc1)c1cccnc1` belongs “inactive”. To `CNC(=O)c1csc(-c2ccc(Cl)cc2)n1` belongs “inactive”; to `CN1C(=O)c2cccc3c(Br)ccc(c23)C1=O`, “inactive”. In the case of `O=C(C1CC(=O)N(c2ccc3c(c2)OCCO3)C1)N1CCN(c2cccc(C(F)(F)F)c2)CC1` (stereo not given), the result was inactive. The result for `CO/N=C\CC(=O)Nc1ccc(Oc2ccccc2)cc1` reads “inactive”; that for `COc1ccc(-c2cc(C(=O)N(C)CC(=O)Nc3cccc(F)c3)c3ccccc3n2)cc1`, “inactive”; that for `CCc1ccc(NC(=O)c2ccc(C3SCC(=O)N3CCc3ccccc3)cc2)cc1` (stereo not given), “inactive”. As to `COc1cc(/C=N/N2CCOCC2)ccc1OCc1ccc(Cl)cc1`, the compound was classed as inactive. Regarding `CC(C)OC(=O)c1ccc(N)cc1`, the outcome was inactive.

On to `CC(=O)Oc1ccc2occ(C(=O)c3cccs3)c2c1`, for which the outcome was inactive. The result for `CCCC1CCC(C(=O)Nn2c(C)nc3ccccc3c2=O)CC1` (stereo not given) reads “inactive”; that for `CCOC(=O)c1cc(CC)sc1NC(=O)c1cc(OCC)c(OCC)c(OCC)c1`, “inactive”. To `Nc1nc2ccccc2n1/N=C/c1ccc(Br)cc1` belongs “inactive”; to `CCOc1cc(C2NN=C(c3ccc(C)cc3)S2)ccc1O` (stereo not given), “inactive”. To `CC(=O)c1ccc(NC(=O)COC(=O)c2c3c(nc4ccccc24)/C(=C\c2cccs2)CCC3)cc1` belongs “inactive”; to `CC(/C=C/C=C/c1ccccc1)=N\NC(=O)c1cccnc1`, “inactive”. As to `CCNc1nc(NCC)n2c(SC(C(=O)Nc3cc(C)ccc3C)c3ccccc3)nnc2n1` (stereo not given), the outcome was inactive. The result for `Cc1ccc(-c2cn3cccnc3n2)cc1NC(=O)c1ccc(Br)o1` reads “inactive”; that for `Clc1nc2c(-c3ccccc3)nnn2c2ccccc12`, “inactive”; that for `CCCCc1ccc(NC(=O)CSC2=NN3CCCC(=O)N=C3S2)cc1`, “inactive”. On to `COc1ccccc1/C=C/C1=NC(=C\C=C/c2ccccc2)/C(=O)O1`, for which the outcome was inactive.

As to `Cc1ccc(-c2nnc(C)c(N3CCCC3)n2)cc1`, the outcome was inactive. The result for `CC(OC(=O)CCN=C1NS(=O)(=O)c2ccccc21)C(=O)Nc1ccc(F)c(F)c1F` (stereo not given) reads “inactive”; that for `COc1cc(NC(=O)c2ccc(C(C)(C)C)cc2)c(OC)cc1NC(=O)CN1CCCCC1`, “inactive”.

On to `Cc1sc2nc(CN(C(=O)NC3CCCCC3)C3CCCC3)[nH]c(=O)c2c1C`, for which the call was inactive. The result for `Cc1cc(Nc2ccccc2)c2c([N+](=O)[O-])ccc(C)c2n1` reads “inactive”. The result for `O=Cc1ccc2noc(-c3ccc(Cl)cc3)c2c1` reads “inactive”.

Turning to `Cc1nn(-c2ccccn2)c2c1-c1nc(N3CCOCC3)ncc1CC2`, the compound was called inactive.

Consider `CC(C)N1C(=O)NC(=O)C2(Cc3cc([N+](=O)[O-])ccc3N(C)C2c2ccccc2)C1=O` (stereo not given), for which the compound was called inactive.

With `CN(C)c1nc(NCc2ccccc2)nc(N/N=C/c2ccc3c(c2)OCO3)n1`, the compound was classed as inactive.

With `CCCCn1c(N)c(N(CC(C)C)C(=O)c2oc3c(Cl)cccc3c2C)c(=O)[nH]c1=O`, the call was inactive. As to `OCCN(/C=N/c1nc(-c2ccc(Br)cc2)cs1)CCO`, the compound was classed as inactive. To `CC(C)(C)n1c(O)c(C=Nc2ccc3c(c2)CCC3)c(=O)[nH]c1=O` belongs “inactive”. The result for `CCOC(=O)c1c(/N=C/N(C)C)sc(/C=N/Nc2ccccc2)c1-c1ccccc1Cl` reads “inactive”.

As for `COCCn1c(-c2ccc(OC(F)(F)C(F)C(F)(F)F)cc2)nc2c1c(=O)[nH]c(=O)n2CC(C)C` (stereo not given), the outcome was inactive. The result for `COc1ccccc1N1C(=O)NC(=O)/C(=C/c2ccc([N+](=O)[O-])s2)C1=O` reads “inactive”; that for `N#CCCn1cc(/C=C2\NC(=S)N(c3ccccc3)C2=O)c(-c2ccc(-c3ccccc3)cc2)n1`, “inactive”. As to `CN1/C(=N\O)c2cccc3cccc1c23`, the compound was classed as inactive.

As for `Cc1cc(OCc2nc3ccccc3s2)ccc1N`, the compound was called inactive. On to `Cc1cc(O)c(/C=N/Nc2cccc(Cl)c2)c(=O)o1`, for which the outcome was inactive. To `COc1ccc(-c2c(-c3cc(OC)cc(OC)c3)n(C)c3ccc(-c4ccn[nH]4)cc23)cc1` belongs “inactive”; to `Nc1ccc(N=Nc2ccccc2)c(N)n1`, “inactive”. To `CCC(C)OC(=O)C(C)Oc1ccc(-c2ccccc2)cc1` (stereo not given) belongs “inactive”. `CC(=O)/C(=C\Nc1ccc(OCc2ccccc2)cc1)c1ccccc1`: the outcome was inactive. To `CC(=O)c1cccc(Nc2nc(-c3cccnc3)cs2)c1` belongs “inactive”; to `O=c1[nH][nH]c(-c2ccccc2O)c1C(C[N+](=O)[O-])c1cccc(Cl)c1` (stereo not given), “inactive”. The result for `COc1cc2[nH]c(Cl)c([N+](=O)[O-])c2cc1OC` reads “inactive”; that for `C#CCOC(=O)/C(=C/c1ccc(F)cc1)NC(C)=O`, “inactive”.

On to `CN1[C@@H]2CC[C@H]1CC(OC(=O)[C@H](CO)c1ccccc1)C2` (stereo not given in full), for which the compound was called inactive.

With `CCOc1cc(/C=N\NC(=O)Cn2nc([N+](=O)[O-])cc2C)ccc1OCc1cccc2ccccc12`, the call was inactive. As for `N#CC1=C(N)NC(SCC(=O)c2ccccc2)=C(C#N)C12CCCC2`, the outcome was inactive. The result for `CCOc1ccc2nc(/N=C/c3nc(-c4ccccc4)oc3O)sc2c1` reads “inactive”; that for `COc1ccccc1/C=N/NC(=O)NC12CC3CC(CC(C3)C1)C2`, “inactive”. To `Nc1ccc(OCc2ccco2)cc1` belongs “inactive”; to `Nc1cnc(-c2ccccc2)nc1Cl`, “inactive”; to `Cc1ccc(-c2ccc(/C=N/c3ncn[nH]3)o2)cc1Cl`, “inactive”. To `COc1ccc(-c2nc(C#N)c(N3CCc4ccccc4C3)o2)cc1OC` belongs “inactive”; to `COc1ccc(NC(=O)C(=O)NCC(c2ccco2)N2CCc3ccccc3C2)cc1` (stereo not given), “inactive”; to `C=CCOc1ccc(/C=N/O)cc1Cl`, “inactive”. On to `Cc1ccccc1C1C(C#N)=C2N=C(N)c3c(sc4c3CCCCC4)N2C2=C1C(=O)CC(C)(C)C2` (stereo not given), for which the compound was called inactive.
